# According to PMC7862700, “An all-to-all approach to the identification of sequence-specific readers for epigenetic DNA modifications on cytosine”:
# Columns and labels:
# Experiment in all cases: DAPPL (digital affinity profiling via proximity ligation, sequencing); 10 mM Tris-HCl pH 7.5, 50 mM NaCl, 1 mM DTT, 4% glycerol, room temperature, 30 min; GST-TFs on glutathione beads, 16-mer random dsDNA library, 0.1% formaldehyde crosslink after washing; high values mean tight binding
# Conditions in all cases: protein: recombinant; tags: N-terminal GST; dsDNA, one strand shown
# FLI1 = target: T1, FLI1 (Homo sapiens, UniProt Q01543 1-452)
# T1 sequence: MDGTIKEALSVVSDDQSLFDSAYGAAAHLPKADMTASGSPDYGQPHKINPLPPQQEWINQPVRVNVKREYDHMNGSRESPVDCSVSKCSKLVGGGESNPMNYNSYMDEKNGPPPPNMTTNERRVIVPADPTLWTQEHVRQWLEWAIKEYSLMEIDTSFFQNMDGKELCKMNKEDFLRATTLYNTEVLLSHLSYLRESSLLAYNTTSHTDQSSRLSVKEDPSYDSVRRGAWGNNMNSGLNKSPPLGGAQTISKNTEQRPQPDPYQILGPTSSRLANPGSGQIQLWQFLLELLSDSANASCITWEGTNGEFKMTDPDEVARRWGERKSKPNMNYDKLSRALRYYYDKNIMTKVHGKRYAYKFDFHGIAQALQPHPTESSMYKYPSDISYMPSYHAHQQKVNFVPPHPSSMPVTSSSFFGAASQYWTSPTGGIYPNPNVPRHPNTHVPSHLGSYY
# How it was run: (§1)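 Sequencing on an Illumina NextSeq500 followed washing, crosslinking with 0.1% formaldehyde, proximity ligation (BsaI/T4 ligase, 1 h, 37 °C) and PCR amplification of pools that had been incubated for 30 min at room temperature with 200 nmole of a random double-stranded 16-mer DNA library in Tris/NaCl/DTT/glycerol buffer. Each pool held DNA-barcoded human transcription factors, expressed in yeast as GST fusions and captured on glutathione beads, plus a tag-only sample. Binding signal is a hexamer's read frequency for a factor divided by its frequency in the tag-only sample.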
# ELF1 = ELF1 (Homo sapiens, UniProt P32519 1-619)
# How it was run: as §1
# EHF = target: T2, EHF (Homo sapiens, UniProt Q9NZC4 1-300)
# T2 sequence: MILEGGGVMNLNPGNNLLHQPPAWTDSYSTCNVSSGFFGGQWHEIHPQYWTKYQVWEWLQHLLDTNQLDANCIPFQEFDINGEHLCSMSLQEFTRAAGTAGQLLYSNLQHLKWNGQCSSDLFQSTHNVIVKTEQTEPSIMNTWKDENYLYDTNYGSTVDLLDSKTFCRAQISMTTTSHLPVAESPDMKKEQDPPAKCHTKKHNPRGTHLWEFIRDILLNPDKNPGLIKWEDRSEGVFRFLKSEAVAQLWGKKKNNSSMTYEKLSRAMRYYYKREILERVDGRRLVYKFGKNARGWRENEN
# How it was run: as §1
# SPIB = SPIB (Homo sapiens, UniProt Q01892 1-262)
# How it was run: as §1
# SPIC = target: T3, SPIC (Homo sapiens, UniProt Q8N5J4 1-248)
# T3 sequence: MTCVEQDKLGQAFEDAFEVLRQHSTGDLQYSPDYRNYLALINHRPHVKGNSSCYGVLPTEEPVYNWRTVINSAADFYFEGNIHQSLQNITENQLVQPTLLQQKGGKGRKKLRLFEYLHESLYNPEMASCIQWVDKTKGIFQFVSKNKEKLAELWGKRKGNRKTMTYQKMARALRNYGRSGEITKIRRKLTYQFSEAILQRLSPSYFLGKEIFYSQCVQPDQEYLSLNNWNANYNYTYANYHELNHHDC
# How it was run: as §1
# ELF4 = ELF4 (Homo sapiens, UniProt Q99607 1-663)
# How it was run: as §1
# ELK4 = target: T4, ELK4 (Homo sapiens, UniProt P28324-2 1-405)
# T4 sequence: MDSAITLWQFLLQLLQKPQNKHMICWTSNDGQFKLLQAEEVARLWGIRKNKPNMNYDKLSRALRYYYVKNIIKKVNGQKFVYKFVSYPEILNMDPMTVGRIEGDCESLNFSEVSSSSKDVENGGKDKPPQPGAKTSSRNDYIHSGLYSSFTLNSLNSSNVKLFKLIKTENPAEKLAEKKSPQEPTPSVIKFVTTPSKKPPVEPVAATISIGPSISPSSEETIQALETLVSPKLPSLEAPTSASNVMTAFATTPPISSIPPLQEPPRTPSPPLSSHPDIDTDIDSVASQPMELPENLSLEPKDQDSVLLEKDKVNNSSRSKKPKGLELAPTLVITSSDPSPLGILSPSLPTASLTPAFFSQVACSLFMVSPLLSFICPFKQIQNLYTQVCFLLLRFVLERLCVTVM
# How it was run: as §1
# ETV2 = target: T5, ETV2 (Homo sapiens, UniProt O00321 1-342)
# T5 sequence: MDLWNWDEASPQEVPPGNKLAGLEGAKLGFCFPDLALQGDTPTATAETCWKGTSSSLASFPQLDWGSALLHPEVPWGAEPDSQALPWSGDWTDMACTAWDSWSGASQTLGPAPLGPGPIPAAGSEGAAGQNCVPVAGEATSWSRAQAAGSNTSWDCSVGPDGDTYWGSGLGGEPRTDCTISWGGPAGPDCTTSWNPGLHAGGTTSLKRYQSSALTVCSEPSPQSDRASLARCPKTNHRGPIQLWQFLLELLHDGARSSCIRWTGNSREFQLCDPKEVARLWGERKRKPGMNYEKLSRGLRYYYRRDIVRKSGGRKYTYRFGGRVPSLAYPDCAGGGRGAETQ
# How it was run: as §1
# CRX = CRX (Homo sapiens, UniProt O43186 1-299)
# How it was run: as §1
# ERF = target: T6, ERF (Homo sapiens, UniProt P50548 1-548)
# T6 sequence: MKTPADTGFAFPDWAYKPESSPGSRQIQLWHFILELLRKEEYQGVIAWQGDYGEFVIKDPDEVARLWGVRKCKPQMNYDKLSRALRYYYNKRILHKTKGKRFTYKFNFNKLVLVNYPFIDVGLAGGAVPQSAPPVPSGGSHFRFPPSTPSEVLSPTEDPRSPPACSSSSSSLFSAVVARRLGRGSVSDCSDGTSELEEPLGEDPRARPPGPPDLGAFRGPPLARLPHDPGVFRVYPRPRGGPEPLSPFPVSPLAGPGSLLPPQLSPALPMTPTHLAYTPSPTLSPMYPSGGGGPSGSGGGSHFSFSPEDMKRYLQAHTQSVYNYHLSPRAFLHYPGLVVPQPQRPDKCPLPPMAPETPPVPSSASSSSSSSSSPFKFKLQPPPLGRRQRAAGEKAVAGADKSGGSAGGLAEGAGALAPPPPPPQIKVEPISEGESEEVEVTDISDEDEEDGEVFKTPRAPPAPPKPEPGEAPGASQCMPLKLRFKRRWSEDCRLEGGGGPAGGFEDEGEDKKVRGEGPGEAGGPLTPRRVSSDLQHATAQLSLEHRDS
# How it was run: as §1
# ETV7 = target: T7, ETV7 (Homo sapiens, UniProt Q9Y603 1-341)
# T7 sequence: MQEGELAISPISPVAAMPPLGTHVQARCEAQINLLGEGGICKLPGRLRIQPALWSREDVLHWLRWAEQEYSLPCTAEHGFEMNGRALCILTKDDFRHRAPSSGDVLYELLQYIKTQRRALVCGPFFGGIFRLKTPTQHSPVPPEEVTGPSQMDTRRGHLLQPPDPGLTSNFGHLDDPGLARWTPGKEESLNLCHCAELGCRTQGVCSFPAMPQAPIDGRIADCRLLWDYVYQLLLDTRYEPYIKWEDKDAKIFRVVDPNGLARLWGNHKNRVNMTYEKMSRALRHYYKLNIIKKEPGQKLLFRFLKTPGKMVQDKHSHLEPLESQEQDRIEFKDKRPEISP
# How it was run: as §1
# ETV6 = ETV6 (Homo sapiens, UniProt P41212 1-452)
# How it was run: as §1
# Chain of ETV6 (P41212 whole entry): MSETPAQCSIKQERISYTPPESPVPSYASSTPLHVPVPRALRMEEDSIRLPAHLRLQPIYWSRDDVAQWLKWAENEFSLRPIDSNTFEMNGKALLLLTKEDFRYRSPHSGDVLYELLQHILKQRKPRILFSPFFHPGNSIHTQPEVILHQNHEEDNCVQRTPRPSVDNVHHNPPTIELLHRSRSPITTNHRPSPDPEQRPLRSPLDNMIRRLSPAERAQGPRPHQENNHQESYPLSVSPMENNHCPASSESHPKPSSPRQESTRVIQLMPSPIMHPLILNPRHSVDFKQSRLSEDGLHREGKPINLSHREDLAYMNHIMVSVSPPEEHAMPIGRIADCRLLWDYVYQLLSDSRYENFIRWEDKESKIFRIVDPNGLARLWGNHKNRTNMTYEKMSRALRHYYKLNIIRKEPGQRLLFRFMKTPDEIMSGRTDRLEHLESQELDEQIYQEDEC
# Chain of SPIB (Q01892 whole entry): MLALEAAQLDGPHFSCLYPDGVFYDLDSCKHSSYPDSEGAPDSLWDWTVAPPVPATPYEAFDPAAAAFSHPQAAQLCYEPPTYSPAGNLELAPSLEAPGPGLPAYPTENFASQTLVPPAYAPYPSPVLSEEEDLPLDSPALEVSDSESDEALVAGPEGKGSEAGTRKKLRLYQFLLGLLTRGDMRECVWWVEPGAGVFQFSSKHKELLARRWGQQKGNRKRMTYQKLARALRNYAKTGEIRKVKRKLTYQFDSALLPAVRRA
# Chain of ELF1 (P32519 whole entry): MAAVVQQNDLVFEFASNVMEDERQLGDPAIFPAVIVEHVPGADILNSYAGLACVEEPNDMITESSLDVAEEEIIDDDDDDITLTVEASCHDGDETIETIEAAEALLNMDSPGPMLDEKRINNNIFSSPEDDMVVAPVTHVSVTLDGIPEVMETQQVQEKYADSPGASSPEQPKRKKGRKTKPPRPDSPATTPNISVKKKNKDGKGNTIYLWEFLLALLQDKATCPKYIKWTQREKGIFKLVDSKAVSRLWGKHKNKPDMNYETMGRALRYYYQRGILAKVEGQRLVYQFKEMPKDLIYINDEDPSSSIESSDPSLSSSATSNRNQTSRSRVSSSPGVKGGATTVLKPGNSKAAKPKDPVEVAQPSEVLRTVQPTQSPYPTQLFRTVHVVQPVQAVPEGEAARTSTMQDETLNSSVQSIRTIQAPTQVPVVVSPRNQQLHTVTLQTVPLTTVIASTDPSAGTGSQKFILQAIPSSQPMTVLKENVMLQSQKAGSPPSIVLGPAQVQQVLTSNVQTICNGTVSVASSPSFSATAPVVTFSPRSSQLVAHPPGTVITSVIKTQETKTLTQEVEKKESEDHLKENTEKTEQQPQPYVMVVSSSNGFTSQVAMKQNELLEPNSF
# Chain of ELF4 (Q99607 whole entry): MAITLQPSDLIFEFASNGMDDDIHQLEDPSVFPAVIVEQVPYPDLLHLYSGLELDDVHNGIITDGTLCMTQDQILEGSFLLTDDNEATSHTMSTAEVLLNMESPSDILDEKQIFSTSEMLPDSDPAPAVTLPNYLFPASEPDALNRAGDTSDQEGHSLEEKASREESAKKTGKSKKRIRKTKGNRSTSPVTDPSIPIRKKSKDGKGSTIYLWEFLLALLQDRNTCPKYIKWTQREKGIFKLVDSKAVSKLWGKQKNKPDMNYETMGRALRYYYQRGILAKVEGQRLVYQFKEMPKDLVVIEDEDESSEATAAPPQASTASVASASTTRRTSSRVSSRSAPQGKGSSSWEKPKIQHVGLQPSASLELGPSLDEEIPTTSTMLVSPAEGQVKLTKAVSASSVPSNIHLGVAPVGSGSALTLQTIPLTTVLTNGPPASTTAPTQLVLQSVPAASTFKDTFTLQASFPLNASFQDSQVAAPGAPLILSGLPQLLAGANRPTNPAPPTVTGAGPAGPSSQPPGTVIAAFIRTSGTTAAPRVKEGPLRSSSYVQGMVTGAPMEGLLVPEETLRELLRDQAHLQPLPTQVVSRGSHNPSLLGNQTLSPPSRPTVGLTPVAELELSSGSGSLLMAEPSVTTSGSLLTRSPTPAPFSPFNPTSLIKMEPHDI
# Chain of CRX (O43186 whole entry): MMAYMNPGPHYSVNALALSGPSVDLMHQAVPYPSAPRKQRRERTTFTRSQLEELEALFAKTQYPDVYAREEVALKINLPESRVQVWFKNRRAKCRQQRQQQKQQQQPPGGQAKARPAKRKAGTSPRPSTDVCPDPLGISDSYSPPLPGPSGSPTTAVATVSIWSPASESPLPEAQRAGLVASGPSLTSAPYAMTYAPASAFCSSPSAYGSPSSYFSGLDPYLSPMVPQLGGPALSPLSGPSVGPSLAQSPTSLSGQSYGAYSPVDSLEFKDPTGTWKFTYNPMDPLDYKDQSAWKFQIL
sequence,measurement,setting,value
TAGTTG,binding signal,FLI1,"1.04 fold enrichment (6-mer frequency, TF over GST control)"
same,binding signal,ELF1,"1.01 fold enrichment (6-mer frequency, TF over GST control)"
same,binding signal,EHF,"1.01 fold enrichment (6-mer frequency, TF over GST control)"
same,binding signal,SPIB,"1.02 fold enrichment (6-mer frequency, TF over GST control)"
same,binding signal,SPIC,"1 fold enrichment (6-mer frequency, TF over GST control)"
same,binding signal,ELF4,"1.01 fold enrichment (6-mer frequency, TF over GST control)"
same,binding signal,ELK4,"1.18 fold enrichment (6-mer frequency, TF over GST control)"
same,binding signal,ETV2,"1.01 fold enrichment (6-mer frequency, TF over GST control)"
same,binding signal,CRX,"1.03 fold enrichment (6-mer frequency, TF over GST control)"
same,binding signal,ERF,"1.07 fold enrichment (6-mer frequency, TF over GST control)"
same,binding signal,ETV7,"1.02 fold enrichment (6-mer frequency, TF over GST control)"
same,binding signal,ETV6,"1.01 fold enrichment (6-mer frequency, TF over GST control)"
